Our source for the outcome values is PubChem BioAssay AID588477 (NMMLSC, 2011).

Active and inactive are the calls of the source.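 Rule for the calls: active = valid curve fit with half-effect dose at most 10 µM and total binding change across doses of 30 points or more; inactive = the rest.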

This test in a line: small GTPase nucleotide-binding inhibition, multiplex panel – biochemical, round 1 SAR, Mg buffer, multiplex flow cytometry, selectivity assay for Cdc42 probe extension project, SAR follow-up (AID 588477). Particulars: GST-GTPase beads, Bodipy-GTP binding, Rac constitutively active; series mostly up to 100 µM.
For the molecule `O=C(C#Cc1ccccc1)c1cccc([N+](=O)[O-])c1`, the molecule was classed as inactive.

On to `NS(=O)(=O)c1ccc(N2N=C(c3ccccc3)CC2c2ccccc2)cc1` (stereo not drawn), for which the outcome was inactive.

Take `COc1ccc(C2CC(c3ccccc3)=NN2c2ccc(S(N)(=O)=O)cc2)cc1` (stereo not drawn): the molecule was classed as inactive.
